The record followed here is the supplement of paper PMC13380429.

Assay [1] concerns Vero E6 infected with SARS-CoV-2. As to the kind of experiment: morphology score (similarity to uninfected cells); higher = more like uninfected cells. Particulars: 24 h.
Assay [2] shares this test system. As to the kind of experiment: SARS-CoV-2 infection rate relative to infected DMSO; higher = more infection, active = 60 or less. As to conditions: 24 h.

As for `C#C[C@]1(O)CC[C@H]2[C@@H]3CCC4=CC(=O)CC[C@]4(C)[C@H]3CC[C@@]21C` [ethisterone] (10 µM), the morphology score in assay [1] is -0.0671. In assay [2], the SARS-CoV-2 infection rate is 107% (inactive).
Turning to `C=C(C)[C@@H]1CC[C@]2(C(=O)O)CC[C@]3(C)[C@H](CC[C@@H]4[C@@]5(C)CC[C@H](O)C(C)(C)[C@@H]5CC[C@]43C)[C@@H]12` [betulinic-acid] (10 µM), in assay [1], the morphology score turned out to be 0.0296. The SARS-CoV-2 infection rate in assay [2] was 108% (inactive).
Taken in the same sequence, the figures for `CCN(CCCc1ccccc1)CCCc1ccccc1` [alverine] (10 µM) were 0.397 and 62% (inactive).
In the same order, the values of `COc1ccc2cc(-c3cc(-c4cc(Cl)cc(Cl)c4)nn3[C@@H](C)c3ccc(C(=O)NCCC(=O)O)cc3)ccc2c1` (10 µM) are 0.164 and 106% (inactive).
Take `NC(=S)N/N=C/c1ncccc1N` [triapine] (0.833333 µM): the morphology score in assay [1] was 0.051. The SARS-CoV-2 infection rate in assay [2] is 106% (inactive).
Compound `COC(=O)C(c1ccccc1)C1CCCCN1` (stereo not given) (10 µM) returned a morphology score in assay [1] of 0.0486. In addition, in assay [2], the SARS-CoV-2 infection rate is 114% (inactive).
Taken in the same sequence, the figures for `CCOC(=O)N1CSC[C@H]1C(=O)O` [telmesteine] (10 µM) were 0.00511 and 99.5% (inactive).
The compound `CN(CCOc1ccc(CC2SC(=O)NC2=O)cc1)c1ccccn1` (stereo not given) [rosiglitazone] (10 µM) gave a morphology score in assay [1] of 0.279. Besides, the SARS-CoV-2 infection rate in assay [2] is 92.5% (inactive).
With `CCC(=O)O[C@@](Cc1ccccc1)(c1ccccc1)[C@@H](C)CN(C)C` [levopropoxyphene] (10 µM), the morphology score in assay [1] was -0.0577. Moreover, the SARS-CoV-2 infection rate in assay [2] is 109% (inactive).
`O=C1C[C@@]2(C(=O)N1)C(=O)N(Cc1ccc(Br)cc1F)C(=O)c1cccn12` [ranirestat] (10 µM): the morphology score in assay [1] came to 0.148. For the same compound, the SARS-CoV-2 infection rate in assay [2] was 94.5% (inactive).
